Only some compounds are listed: those with a hit (about 2.5% of all), similar ones and a draw of the others.
LASV entry inh: qHTS for Inhibitors of binding or entry into cells for Lassa Virus | Lassa virus pseudotype entry inhibition, cell reporter | Potency, µM (series often up to 37.9 µM), for the others: top-dose activity change, negative = inhibition, hits mostly inhibitors | 300,000 tested, 1.2% active | AID 540256, 2011; calls by dose curve; tested in HEK293 cells; further: nearly all actives have a fitted effect of over 50% in size
VACV Venus inh: qHTS for Stage-Specific Inhibitors of Vaccinia Orthopoxvirus: Venus Reporter Primary qHTS; Potency, µM (doses to about 36.5 µM), inactives show at the highest dose activity change, negative = inhibition, hits mostly inhibitors; 330,000 tested, 0.46% active; AID 720580, 2013; Vaccinia virus Venus reporter expression, fluorescence; calls by dose curve; tested in A549 cells; further: nearly all actives have a fitted effect of over 30% in size
Marburg entry inh: qHTS for inhibitors of binding or entry into cells for Marburg Virus. Marburg virus pseudotyped entry inhibition, cell reporter. Potency, µM (highest dose often 37.8 µM), inactives show at the highest dose activity change, negative = inhibition, hits mostly inhibitors. 300,000 tested, 1.8% active; calls by dose curve; tested in HEK293 cells
Vaccinia mCherry: qHTS for Stage-Specific Inhibitors of Vaccinia Orthopoxvirus: mCherry Reporter Primary qHTS; Vaccinia virus mCherry reporter infection, fluorescence; Potency, µM (series often up to 36.5 µM), without a hit: at the top dose activity change, negative = inhibition, actives largely listed as inhibitors; 310,000 tested, 0.63% active; AID 720579, 2013; calls by dose curve; tested in A549 cells; further: nearly all actives have a fitted effect of over 35% in size
Numbers without * were called inactive; i = inactive; u = inconclusive; x = no result shown; [ ] = dose if it differs, or a comment. On the % scale 0 is the no-effect control and ±100 the full control effect; potency means the concentration at half of the fitted maximal effect.

SMILES | LASV entry inh | VACV Venus inh | Marburg entry inh | Vaccinia mCherry
CCN(CC)CCCN=C1N[C@@H](c2cccc(F)c2)C(C(=O)OC)=C(C)N1Cc1ccccc1 | x | 28µM* | x | u
Nc1nc(Cl)cc(N2CCC(c3cc(-c4ccc(Cl)cc4)n[nH]3)CC2)n1 | 6.5µM* | x | u | x
O=C(c1ccco1)N1c2ccccc2Sc2ccccc21 | u | -16% | 22µM* | -19%
CCOc1cc(/C=N\NC(=O)c2ccc(NC(=O)CC)cc2)ccc1OC(=O)c1ccccc1 | 23µM* | x | u | x
COc1cc(-c2cnc3ccccc3c2)cc2c1OCCN(S(=O)(=O)C[C@]13CC[C@H](CC1=O)C3(C)C)C2 | x | 4% | x | -11%
C=CCc1ccc(OCC(O)CN2CCC(Cc3ccccc3)CC2)c(OC)c1 (stereo not given) | 13µM* | u | u | x
N#Cc1nc(Cc2ccccc2)oc1N1CCN(c2ccccc2)CC1 | u | -14% | u | i
CCOc1cc(/C=N/NC(=O)CNc2ccc(C)cc2)ccc1OC(=O)c1ccccc1 | u | -19% | 2% | -4%
C/C(=N/NC(=O)c1ccncc1)c1ccc(NC(=O)c2ccc(Cl)cc2Cl)cc1 | 1%[46.1 µM] | -5% | u | -14%
C=C(C)COc1ccc(-c2ncncc2-c2ccc(Br)cc2)c(O)c1 | u | -20% | u | -13%
C=CCN1C(=O)C2(CC(C)=C[C@@H](C)O2)c2c(Br)cccc21 (stereo not given in full) | x | x | 26%[14.2 µM] | x
N#CC1=C(N)SC(N)=C(C#N)C1c1ccnc2ccccc12 | -1% | 33% | 7% | i
CN(Cc1ccccc1)c1ccc(C=O)cc1 | x | 0% | x | -4%
CO[C@H]1/C=C\O[C@@]2(C)Oc3c(C)c(O)c4c(O)c(c(C=NN5CCN(C6CCCC6)CC5)c(O)c4c3C2=O)NC(=O)C(C)=CC=C[C@H](C)[C@H](O)[C@@H](C)[C@@H](O)[C@@H](C)[C@H](OC(C)=O)[C@H]1C | x | -17% | x | -23%
NC(=O)c1ccsc1NC(=O)COC(=O)Cc1cccc2ccccc12 | -28% | u | 7.1µM* | -13%[1.46 µM]
C=CCc1ccccc1OCC(O)CN(C(C)C)C(C)C (stereo not given) | u | -19% | 6.3µM* | -7%
COc1ccc(Sc2cnn(-c3ccccc3)c(=O)c2Cl)cc1 | u | u | -1% | 13µM*
CCN(CC)CCN(C)c1ccc(/C=C/c2ccnc3ccccc23)cc1 | x | -12% | x | -10%
CCCCCC(=O)N1C[C@H](O)[C@@H](n2cc(-c3ccc(F)cc3)nn2)C[C@H]1c1ccccc1 | 3%[46.1 µM] | x | x | x
O=C(Cc1cccs1)Nc1nc(-c2ccccc2)cs1 | 1.6µM* | x | u | x
C=CCn1c(COc2cccc(C)c2C)nnc1SCC(=O)N1CCN(c2ccccc2)CC1 | 5.6µM* | u | u | u
C=CC[C@@H](CC(=O)N(CCO)Cc1ccccc1)C(=O)N[C@@H](COC(=O)[C@@H](CC=C)CC(=O)OC(C)(C)C)Cc1c[nH]c2ccccc12 | x | u | x | -28%
CCN1C(=O)C(CC(=O)Nc2ccc(OC)cc2)N(CCCN2CCN(c3ccc(OC)cc3)CC2)C1=S (stereo not given) | u | u | u | 10µM*
COc1cc(N2CCN(C(C)C)CC2)ccc1Nc1nc(Nc2cccc3ncccc23)c2cc[nH]c2n1 | 20µM* | x | x | x
O=C1c2[nH]nc(-c3ccccc3O)c2C(c2ccccc2F)N1Cc1ccco1 (stereo not given) | 5.2µM* | x | -1% | x
SMILES | LASV entry inh | VACV Venus inh | Marburg entry inh | Vaccinia mCherry
COCC(=O)Nc1cc(C(=O)N2CCCOc3c(cccc3OC)C2)c2c(c1)nc(C1CCC1)n2C | x | -11% | x | -9%
O=c1[nH]c(=O)n(Cc2ccccc2)c2nc(-c3ccc(Oc4ccc(F)cc4)c([N+](=O)[O-])c3)n(CCO)c12 | u | 10µM* | u | -21%
NNc1nc(-c2ccccc2)cc(-c2ccccc2O)n1 | -17% | x | u | x
O=C(Cn1ncc(Cl)c(Cl)c1=O)NCC1CCCCC1 | 18µM* | u | u | -26%
O=P(c1ccccc1)(c1ccccc1)c1cc(Br)cc(Br)c1OCCO | -4%[46.1 µM] | -29% | 13µM* | u
CC(C)CCn1c(N)c(S(=O)(=O)c2cccs2)c2nc3ccccc3nc21 | 39%[14.3 µM] | u | 15µM* | u
NCC(O)COCCC12CC3CC(CC(C3)C1)C2 (stereo not given) | 10% | -10% | -24%[46.1 µM] | -19%
Cc1ccnc(NC(=O)c2cccc(S(=O)(=O)NCc3ccccc3)c2)c1 | -4%[46.1 µM] | -20% | 22% | -3%
CCN(C(=O)CSc1nc2ccccc2nc1Cc1cccc(OC)c1)c1cccc(C)c1 | 7.1µM* | -13% | x | -7%
N#Cc1ccc(/C=C2/C=Cc3ccccc32)cc1 | x | -14% | x | i
Cc1nn(-c2ccc(F)cc2)c2nc(N)c(C#N)c(-c3ccc(O)c(O)c3)c12 | u | u | 1% | u
c1ccc(-c2cc(NCCN3CCCCC3)c3ccccc3n2)cc1 | u | 11µM* | 2.8µM* | u

Compound activity (PubChem)
